Assay outcomes from PubChem BioAssay.
A selection: hits, their analogues and other compounds. The true share with any hit is near 2.4%.
D2 PAM-1: human D2 receptor positive allosteric modulation. P14416. DiscoveRx D2 beta-arrestin cells, luminescence, 90 min; 100% = 57 uM dopamine signal. potentiation, % (concentration not given with the values). 360,000 tested, 0.23% active. AID 624464; in the data active = potentiation above about 50%; inconclusive = mostly about 30% to 49%
Target sequence (P14416 whole entry, looked up): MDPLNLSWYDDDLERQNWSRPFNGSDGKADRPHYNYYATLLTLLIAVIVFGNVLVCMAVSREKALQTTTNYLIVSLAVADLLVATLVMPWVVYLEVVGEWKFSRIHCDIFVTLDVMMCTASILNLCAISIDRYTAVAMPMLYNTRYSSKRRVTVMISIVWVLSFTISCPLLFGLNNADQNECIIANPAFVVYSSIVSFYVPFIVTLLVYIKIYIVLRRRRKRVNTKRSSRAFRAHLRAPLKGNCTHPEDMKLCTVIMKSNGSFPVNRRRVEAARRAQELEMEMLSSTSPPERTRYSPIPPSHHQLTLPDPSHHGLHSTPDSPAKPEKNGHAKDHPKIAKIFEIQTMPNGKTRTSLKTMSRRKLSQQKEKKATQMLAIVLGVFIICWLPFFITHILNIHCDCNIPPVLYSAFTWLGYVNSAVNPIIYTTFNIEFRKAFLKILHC
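D2 cells co-treated with compound plus 50 nM dopamine (EC20) for 90 min at 37 deg C to detect potentiation. Beta-arrestin recruitment was read as enzyme-fragment luminescence after 1 h at ambient temperature. Full response was set by 57 uM dopamine.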
D2 antagonist: D2 dopamine receptor (human) antagonism. HEK293 TREx D2 cells, calcium flux, dopamine EC80. inhibition, % at 10 µM. 340,000 tested, 2% active; in the data active = inhibition above about 30%; inactive = below that, where a call was filed
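Calcium flux kinetic readout in an inducible HEK293 TREx D2 line plated overnight at 30 C. After 180 s compound exposure, an EC80 dopamine challenge follows with another 180 s kinetic read to detect antagonism.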
D2 ag-1: human D2 receptor agonism in beta-arrestin assay; P14416; DiscoveRx PathHunter D2 beta-arrestin, luminescence, 90 min; 100% = 57 uM dopamine signal; activation, % (test concentration not listed); 360,000 tested, 0.084% active; AID 624465; in the data active = activation above about 40%; inconclusive = between about 15% and that limit
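DiscoveRx PathHunter D2 beta-arrestin cells (2,100/well) attached overnight, then compound-stimulated 90 min at 37 C in HBSS/10 mM HEPES/0.1% Tween-20 buffer; beta-galactosidase complementation read by luminescence after 1 h at ambient temperature. Dopamine 57 uM final (EC100) as control.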
D2 PAM-2: positive allosteric modulators of human D2 dopamine receptor; HEK293 T-REx D2, calcium flux, EC20 dopamine potentiation; potentiation, % at 10 µM; P14416; AID 485347; 340,000 tested, 0.34% active;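 active = potentiation over 3 SD above the plate norm, cut at about 30% in these data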
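Potentiation of an EC20 dopamine calcium response measured kinetically over 180 s, after a preceding 180 s compound-only read flagging agonists. Cells: inducible Hek293 Trex D2 line, 4000/well, cultured overnight at 30 C before dye loading.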
D2 ag-2: agonists of human D2 dopamine receptor | P14416 | HEK293 T-REx D2 cells, calcium flux agonist mode | activation, % at 2 µM | 340,000 tested, 0.53% active | AID 485358;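 active = activation over 3 SD above normal in the single-dose calcium agonist read, cut at about 30% in these data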
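Calcium-flux readout, 1 cycle/sec over 180 s following compound pin transfer, in inducible HEK293 Trex D2 cells (force-coupled); dopamine controls included. Positive calcium responses during this window marked compounds as potential agonists.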
B2AR arrestin: beta2AR (human) beta-arrestin recruitment activity; 330,000 tested, 0.02% active; beta-arrestin recruitment to beta2AR, cell-based reporter; Potency, µM (titrated, usually from 46.1 µM), most hits filed as activators; P07550; active = well fitted activation curve with a large enough effect; inconclusive = small, poorly fitted or top-dose-only effect; note: nearly all actives have a fitted effect of over 65% in size
Each line names hits and unclear results; the compound was inactive in the other large screens; ! = not confirmed by another sample.

CN(C(=O)COC(=O)c1cccc(Cl)c1)C1CCS(=O)(=O)C1 (stereo not drawn)	none
O=C1c2ccccc2C(Nc2ccc(S(=O)(=O)N3CCCCCC3)cc2)N1c1ccccn1 (stereo not drawn)	none
O=C(CSc1nc2sc3c(c2c(=O)n1-c1ccccc1)CCCC3)NCc1ccco1	none
Cn1c(=O)n(C)c2cc(/C=N/n3cnnc3)ccc21	none
O=C(Oc1c(CN2CCOCC2)cc(Cl)c2cccnc12)c1cccs1	none
CCCN1C(=O)/C(=C/c2c(N3CCNC(=O)C3CC(=O)OC)nc3c(C)cccn3c2=O)SC1=S (stereo not drawn)	D2 antagonist 43, D2 ag-2 55 (no result: D2 PAM-1, D2 ag-1)
COc1ccc(CC(=O)Nc2ccc(N3CCOCC3)cc2)cc1OC	none
CCOc1cc(CNc2ncnc3nc[nH]c23)ccc1OC	D2 antagonist 37.6
CC(=O)C1=C(C)OC(N)=C(C#N)C1c1cc2cc(C)c(C)cc2nc1Cl (stereo not drawn)	D2 antagonist 31
O=C(CN1C(=O)c2ccc([N+](=O)[O-])cc2C1=O)NCc1ccc(C(=O)O)cc1	D2 PAM-1 51
O=C(NCC1CCCO1)C(=O)NCC(c1ccco1)N1CCN(c2ccccc2)CC1 (stereo not drawn)	D2 ag-2 35
CC(C)N1CCC(N2CCN(Cc3cc(F)ccc3-n3cccn3)CC2CCO)CC1 (stereo not drawn)	none
COc1ccc(C(=O)NCc2ccc(OCCN(C)C)cc2)cc1OC	none (no result: D2 antagonist, D2 PAM-2, D2 ag-2, B2AR arrestin)
N#CC1=C(SCC(=O)Nc2nccs2)NC(=O)CC1c1ccccc1 (stereo not drawn)	none
COc1ccc(CCNC(=S)NC2CCN(Cc3ccccc3)CC2)cc1	D2 antagonist 71
Cc1ccc2c(nc3s/c(=C\c4ccc(-c5ccccc5C(=O)O)o4)c(=O)n32)c1C	D2 ag-2 40
O=C(NCc1ccco1)c1ccc2c(c1)C(=O)c1ccccc1-2	D2 antagonist 30
N/C(=N\OS(=O)(=O)c1ccc2ccccc2c1)c1ccncc1	D2 PAM-1 150.9, D2 ag-1 41.1
CCOc1ccc(S(=O)(=O)N2CCN(c3ccccn3)CC2)cc1	none
Cc1ccccc1-n1ncc2c([N+](=O)[O-])cc([N+](=O)[O-])cc21	D2 PAM-1 83.2
COc1ccc(/C=C2\SC(N3CCc4ccccc4C3)=NC2=O)cc1OC	D2 antagonist 53
CC(C)NC(=O)C1CCN(S(=O)(=O)c2ccc(N3CCCC3=O)cc2)CC1	none
CCCCOc1ccc(C(=O)Oc2cc(C)[nH]c(=O)c2[N+](=O)[O-])cc1	D2 antagonist 77
O=C(Cc1cccs1)N1CCN(C(=O)C2CCCO2)CC1 (stereo not drawn)	none (no result: D2 PAM-2)
COc1ccc(NC(=O)CCCN2C(=O)C3C4C=CC(C4)C3C2=O)c(OC)c1 (stereo not drawn)	D2 antagonist 35
C/C(=N\NC(=O)c1cc2ccccc2cc1O)c1ccc2c(c1)OCO2	D2 antagonist 33
COc1ccccc1N1CCN(CCCOc2ccc(F)cc2)CC1	D2 antagonist 89
Cc1ccc(OCCC(=O)OCC(=O)c2c(N)n(CC(C)C)c(=O)n(C)c2=O)cc1	none
CCc1ccccc1NC(=O)Cn1c(=O)n(CCc2ccccc2)c(=O)c2ccccc21	none (no result: D2 PAM-1, D2 antagonist, D2 ag-1, B2AR arrestin)
O=[N+]([O-])c1nn(-c2ccc3c(c2)OCCO3)n(O)c1=NC1CCCC1	D2 PAM-1 75
CC1CC(C)CN(C(=O)/C=C/c2ccc(S(=O)(=O)N3CCOCC3)cc2)C1 (stereo not drawn)	D2 antagonist 30
O=C1S/C(=C/c2ccc(N3CCOCC3)o2)C(=O)N1Cc1ccc(F)cc1	none
COCCCNc1nc2c(c(=O)n(Cc3ccccc3)c(=O)n2C)n1C	none (no result: D2 PAM-1, D2 antagonist, D2 ag-1, D2 PAM-2, B2AR arrestin)
N#C/C(=C\C=C\c1ccccc1)C(=O)NCc1ccco1	D2 antagonist 37
Cc1ccc(NC(=O)C2CCN(S(=O)(=O)c3ccc4c(c3)NC(=O)C(C)S4)CC2)cc1Cl (stereo not drawn)	D2 antagonist 72.5
O=C(c1ccccc1)c1ccc(O)cc1O	none
COc1c(Br)cc(Br)cc1/C=N/NC(=O)c1ccncc1	D2 antagonist 93
COc1ccc2c(C)cc(SCC(=O)Nc3nsc(-c4ccc(C(C)(C)C)cc4)n3)nc2c1	none (no result: D2 PAM-1, D2 antagonist, D2 ag-1, B2AR arrestin)
O=C1c2cccnc2C(Nc2ccc(S(=O)(=O)N3CCCCC3)cc2)N1Cc1ccccc1 (stereo not drawn)	D2 PAM-2 33
CCN(CC(=O)Nc1c(F)cccc1F)C(=O)c1ccc2c(c1)OCCO2	none
CCOC(=O)N1N=C(CC)CC1(O)C(F)(F)F (stereo not drawn)	D2 PAM-2 38
O=C(NCc1ccco1)c1ccc(S(=O)(=O)N2CCCc3ccccc32)cc1	D2 antagonist 40
Clc1ccccc1CSc1nc2ccncc2[nH]1	D2 antagonist 32
O=C(COC(=O)CNC(=O)c1ccc(Cl)cc1)Nc1cccc(S(=O)(=O)N2CCCC2)c1	none
Cc1ccc(C(=O)NCCn2cc(SCC(=O)Nc3cc(C)on3)c3ccccc32)cc1	D2 antagonist 32
O=C(NC1CCN(Cc2ccccc2)CC1)c1ccccc1OCc1ccccc1	D2 antagonist 85.6
Cc1cc(C)cc(NC(=O)C2CCN(S(=O)(=O)c3ccc4c(c3)NC(=O)C(C)S4)CC2)c1 (stereo not drawn)	none
COc1ccc(C(=O)Oc2c(CN3CCOCC3)cc(Cl)c3cccnc23)cc1	B2AR arrestin inconclusive
CCCN1C(=O)/C(=C/C=C2\N(CC)c3ccccc3C2(C)C)SC1=S	none
COc1ccc(NC(=O)c2cc3ccccc3o2)c(OC)c1	none (no result: D2 PAM-1, D2 antagonist, D2 ag-1, D2 ag-2, B2AR arrestin)
COc1ccc(CNC(=O)/C(C)=C\C(=O)O)cc1	D2 antagonist 36
CS(=O)(=O)Nn1cnc2ccccc2c1=O	D2 PAM-2 35
Cc1ccc(S(=O)(=O)C2(C(=O)NC3CCCC3)CC2)cc1	D2 PAM-2 35
CCOC(=O)CNC(=O)CSc1nnc(-c2ccco2)n1N	D2 antagonist 34
COc1ccc(Cl)cc1NC(=O)CN(C)C(=O)C1CC1	none (no result: D2 antagonist, D2 PAM-2, D2 ag-2)
COc1ccc(Br)cc1/C=N/NC(=O)c1ccco1	none
C[C@H](NC(=O)OCc1ccccc1)c1nnc([C@H](C)NC(=O)OCc2ccccc2)o1	D2 antagonist 38
O=C(CN1C(=O)NC2(CCCCCC2)C1=O)Nc1ccc(Cl)c([N+](=O)[O-])c1	none (no result: D2 antagonist, D2 PAM-2, D2 ag-2)
CCCCCn1c(=O)[nH]c2cc(C(=O)NCc3ccc4c(c3)OCO4)ccc2c1=O	none
CCOC(=O)Cc1c(C)nc2c(-c3ccccc3)c(C)[nH]n2c1=O	D2 PAM-2 34
CCCOc1ccc(CSc2nc3ccccc3[nH]2)cc1	none
COc1ccc(C(C)=O)c(OC(=O)c2ccc(OC)c(OC)c2)c1	D2 PAM-2 36
COCCNC(=O)C(c1ccc(Cl)cc1)N(C(=O)CCC(=O)Nc1ccccn1)C1CCCC1 (stereo not drawn)	none
O=C(Nc1ccc(F)cc1)c1ccc(CN2CCc3ccccc3C2)cc1	none
CCOc1cc(CNc2ccc(O)cc2)cc(Br)c1OCc1ccccc1F	D2 ag-1 inconclusive (no result: D2 antagonist, D2 PAM-2, D2 ag-2)
CC1(C(=O)NS(=O)(=O)c2ccccc2C(F)(F)F)CCN1C(=O)CC1CCCCC1 (stereo not drawn)	none (no result: D2 antagonist, D2 PAM-2, D2 ag-2, B2AR arrestin)
Cc1ccsc1/C=N\NC(=O)CCc1c(C)n[nH]c1C	none
